The values below come from the supplement of paper PMC10849652.

Assay in all cases: log2 fold change, soluble protein after heating vs DMSO (PISA); higher = thermal stabilisation; K562 cells, 10 uM, 30 min; active = over 0.2 and 3.5 SD of the protein, either way, in both replicates (recomputed)
Compound in experiment [1]: C#Cc1cccc(Nc2ncnc3cc(OCCOC)c(OCCOC)cc23)c1 [erlotinib]
A digest of the protocol:
(§1)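 K562 cells (2×10^6 cells/mL) were treated with 10 μM compound for 30 min, and aliquots were heated for 3 min over 48°C-58°C. Pooled aliquots were extracted in PBS with 0.5% NP-40 at 4°C, and the supernatant after 21,000xg for 90 min was measured by TMTpro 16plex LC-MS/MS with channel sums equalised. Reported thermal stability, relative to control samples and from duplicates, is a log2 fold change.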

Compound in experiment [2]: C/C(=N\NC(=O)C1=CC(=CC=C1)S(=O)(=O)N2CCOCC2)/C3=C(C=CC(=C3)Cl)O
A digest of the protocol:
as §1

Compound in experiment [3]: C1=CC(=C(C=C1Cl)C2=NC3=NC=CN=C3C(=N2)NC4=CC=NC=C4)F
Put shortly:
as §1

Compound in experiment [4]: C1=CC(=CC=C1C2=NC3=C(N2)C=C(C=C3)C(=O)N)OC4=CC=C(C=C4)Cl
Put shortly:
as §1

Compound in experiment [5]: C1=CC2=C(C=CC(=C2)/C=C\3/C(=O)NC(=NCC4=CC=CS4)S3)N=C1
Put shortly: as §1

Compound in experiment [6]: C1=CC2=NC=CN=C2C=C1/C=C/3\C(=O)NC(=O)S3
A digest of the protocol:
as §1

Compound in experiment [7]: C1=CC=C(C=C1)C2=NC(=C(N2)C3=CC=NC=C3)C4=CC(=C(C=C4)Cl)O
A digest of the protocol:
as §1

Compound in experiment [8]: C1=CC=C2C(=C1)C3=NNC4=CC=CC(=C43)C2=O
A digest of the protocol:
as §1

Compound in experiment [9]: C1CCN(C1)C(=O)NC2=CC=CC(=C2)NC3=NC=C(C(=N3)NCCC4=CN=CN4)Br
Put shortly: as §1

Compound in experiment [10]: C1CN(CCC1(CC2=CC=C(C=C2)Cl)N)C3=NC=NC4=C3C=CN4
Put shortly:
as §1

Compound in experiment [11]: C1COCCN1CCN2C3=CC=CC=C3N=C2NC(=O)C4=CC(=CC=C4)[N+](=O)[O-] [IRAK-1-4 Inhibitor I]
Put shortly: as §1

Compound in experiment [12]: C=CC(=O)N1CCC[C@@H](n2nc(-c3ccc(Oc4ccccc4)cc3)c3c(N)ncnc32)C1 [ibrutinib]
Put shortly: as §1

Compound in experiment [13]: CC(=O)c1cnc2ccc(-c3cc(Cl)c(O)c(Cl)c3)nc2c1N[C@H]1CC[C@H](CN(C)C)CC1
A digest of the protocol: as §1

Compound in experiment [14]: CC(C)(C)Cn1c(N)nc2ccc(-c3[nH]c(C(C)(C)C)nc3-c3ccc(F)cc3)nc21 [ralimetinib]
A digest of the protocol: as §1

Compound in experiment [15]: CC(C)(O)CC(=O)NCCn1ccc2ncnc(Nc3ccc(Oc4cccc(C(F)(F)F)c4)c(Cl)c3)c21
Put shortly:
as §1

Compound in experiment [16]: CC(C)C1=C2N=C(C=C(N2N=C1)NCC3=CC=CC=C3)NCCCCCCN
A digest of the protocol:
as §1

Compound in experiment [17]: CC(C)C[C@@H](C=O)NC(=O)[C@H](CC(C)C)NC(=O)[C@H](CC(C)C)NC(=O)OCc1ccccc1
Put shortly:
as §1

Compound in experiment [18]: CC(C)N(C[C@H]1O[C@@H](n2cnc3c(N)ncnc32)[C@H](O)[C@@H]1O)[C@H]1C[C@@H](CCc2nc3cc(C(C)(C)C)ccc3[nH]2)C1 [pinometostat]
A digest of the protocol: as §1

Compound in experiment [19]: CC1=C(C(CC(=O)N1)C2=CC=C(C=C2)C(F)(F)F)C(=O)NC3=C(C=C4C(=C3)C=NN4)F
Put shortly: as §1

Compound in experiment [20]: CC1=C(C2=C(C=C1)C(=O)C3=CC=CC=C3N2CCCN)C
Put shortly: as §1

The full data set covers some 7,900 targets. This sample favours those with a hit. About 0.6% of all pairs of compound and target were hits. A number with no mark means an inactive call.

Sequence of UniProt Q14676 (Q14676 whole entry, looked up): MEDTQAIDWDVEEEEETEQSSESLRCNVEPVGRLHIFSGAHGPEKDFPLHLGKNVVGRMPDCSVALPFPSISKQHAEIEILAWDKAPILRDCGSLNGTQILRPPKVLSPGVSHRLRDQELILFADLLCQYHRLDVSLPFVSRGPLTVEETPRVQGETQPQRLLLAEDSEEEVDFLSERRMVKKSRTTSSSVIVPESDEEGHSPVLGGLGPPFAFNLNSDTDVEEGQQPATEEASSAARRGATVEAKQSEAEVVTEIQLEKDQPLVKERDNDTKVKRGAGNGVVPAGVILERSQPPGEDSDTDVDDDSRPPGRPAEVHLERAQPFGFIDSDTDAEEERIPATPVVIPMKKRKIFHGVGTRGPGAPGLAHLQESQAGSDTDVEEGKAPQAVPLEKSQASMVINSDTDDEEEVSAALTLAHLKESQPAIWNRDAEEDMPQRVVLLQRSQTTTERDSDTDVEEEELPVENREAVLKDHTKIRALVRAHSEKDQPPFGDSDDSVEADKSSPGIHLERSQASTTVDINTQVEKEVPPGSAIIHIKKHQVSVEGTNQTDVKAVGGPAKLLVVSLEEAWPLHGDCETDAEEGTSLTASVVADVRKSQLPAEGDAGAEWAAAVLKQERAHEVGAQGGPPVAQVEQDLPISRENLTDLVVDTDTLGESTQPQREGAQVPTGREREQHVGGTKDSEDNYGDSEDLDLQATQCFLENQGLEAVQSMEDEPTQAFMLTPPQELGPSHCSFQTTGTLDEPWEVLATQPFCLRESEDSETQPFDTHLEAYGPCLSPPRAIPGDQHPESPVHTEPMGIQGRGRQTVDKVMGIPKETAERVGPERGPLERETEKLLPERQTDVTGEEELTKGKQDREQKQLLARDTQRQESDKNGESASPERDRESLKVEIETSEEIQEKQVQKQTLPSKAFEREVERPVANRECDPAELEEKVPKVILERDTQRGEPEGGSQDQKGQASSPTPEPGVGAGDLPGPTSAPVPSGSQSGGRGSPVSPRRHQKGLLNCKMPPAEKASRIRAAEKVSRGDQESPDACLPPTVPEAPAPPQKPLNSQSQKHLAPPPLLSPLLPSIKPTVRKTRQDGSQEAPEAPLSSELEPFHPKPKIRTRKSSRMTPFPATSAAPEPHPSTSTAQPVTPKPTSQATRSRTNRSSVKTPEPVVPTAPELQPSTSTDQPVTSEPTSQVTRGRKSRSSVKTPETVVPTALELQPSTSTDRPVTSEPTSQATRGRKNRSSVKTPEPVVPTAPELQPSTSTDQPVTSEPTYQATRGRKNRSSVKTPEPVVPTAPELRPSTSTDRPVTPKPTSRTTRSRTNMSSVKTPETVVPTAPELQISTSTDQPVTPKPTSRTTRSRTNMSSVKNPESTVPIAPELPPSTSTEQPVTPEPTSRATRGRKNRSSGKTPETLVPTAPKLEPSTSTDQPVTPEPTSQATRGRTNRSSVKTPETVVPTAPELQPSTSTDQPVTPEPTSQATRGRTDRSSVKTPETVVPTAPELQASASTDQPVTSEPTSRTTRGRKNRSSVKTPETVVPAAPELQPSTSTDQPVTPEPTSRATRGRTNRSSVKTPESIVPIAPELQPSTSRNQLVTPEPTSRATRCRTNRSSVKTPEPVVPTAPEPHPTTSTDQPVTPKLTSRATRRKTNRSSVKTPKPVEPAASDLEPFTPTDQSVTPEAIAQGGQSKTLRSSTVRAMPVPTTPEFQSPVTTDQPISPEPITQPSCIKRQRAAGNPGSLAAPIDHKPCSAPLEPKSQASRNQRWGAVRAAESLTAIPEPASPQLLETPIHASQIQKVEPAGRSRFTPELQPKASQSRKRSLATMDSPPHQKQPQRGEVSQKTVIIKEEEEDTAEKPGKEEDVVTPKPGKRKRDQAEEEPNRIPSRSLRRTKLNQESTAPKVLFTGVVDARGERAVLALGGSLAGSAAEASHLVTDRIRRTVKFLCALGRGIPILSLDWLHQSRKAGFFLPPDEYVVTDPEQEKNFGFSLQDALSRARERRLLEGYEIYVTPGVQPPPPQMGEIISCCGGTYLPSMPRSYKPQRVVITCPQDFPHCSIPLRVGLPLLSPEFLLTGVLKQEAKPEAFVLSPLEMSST
Sequence of UniProt P50851 (P50851 whole entry, looked up): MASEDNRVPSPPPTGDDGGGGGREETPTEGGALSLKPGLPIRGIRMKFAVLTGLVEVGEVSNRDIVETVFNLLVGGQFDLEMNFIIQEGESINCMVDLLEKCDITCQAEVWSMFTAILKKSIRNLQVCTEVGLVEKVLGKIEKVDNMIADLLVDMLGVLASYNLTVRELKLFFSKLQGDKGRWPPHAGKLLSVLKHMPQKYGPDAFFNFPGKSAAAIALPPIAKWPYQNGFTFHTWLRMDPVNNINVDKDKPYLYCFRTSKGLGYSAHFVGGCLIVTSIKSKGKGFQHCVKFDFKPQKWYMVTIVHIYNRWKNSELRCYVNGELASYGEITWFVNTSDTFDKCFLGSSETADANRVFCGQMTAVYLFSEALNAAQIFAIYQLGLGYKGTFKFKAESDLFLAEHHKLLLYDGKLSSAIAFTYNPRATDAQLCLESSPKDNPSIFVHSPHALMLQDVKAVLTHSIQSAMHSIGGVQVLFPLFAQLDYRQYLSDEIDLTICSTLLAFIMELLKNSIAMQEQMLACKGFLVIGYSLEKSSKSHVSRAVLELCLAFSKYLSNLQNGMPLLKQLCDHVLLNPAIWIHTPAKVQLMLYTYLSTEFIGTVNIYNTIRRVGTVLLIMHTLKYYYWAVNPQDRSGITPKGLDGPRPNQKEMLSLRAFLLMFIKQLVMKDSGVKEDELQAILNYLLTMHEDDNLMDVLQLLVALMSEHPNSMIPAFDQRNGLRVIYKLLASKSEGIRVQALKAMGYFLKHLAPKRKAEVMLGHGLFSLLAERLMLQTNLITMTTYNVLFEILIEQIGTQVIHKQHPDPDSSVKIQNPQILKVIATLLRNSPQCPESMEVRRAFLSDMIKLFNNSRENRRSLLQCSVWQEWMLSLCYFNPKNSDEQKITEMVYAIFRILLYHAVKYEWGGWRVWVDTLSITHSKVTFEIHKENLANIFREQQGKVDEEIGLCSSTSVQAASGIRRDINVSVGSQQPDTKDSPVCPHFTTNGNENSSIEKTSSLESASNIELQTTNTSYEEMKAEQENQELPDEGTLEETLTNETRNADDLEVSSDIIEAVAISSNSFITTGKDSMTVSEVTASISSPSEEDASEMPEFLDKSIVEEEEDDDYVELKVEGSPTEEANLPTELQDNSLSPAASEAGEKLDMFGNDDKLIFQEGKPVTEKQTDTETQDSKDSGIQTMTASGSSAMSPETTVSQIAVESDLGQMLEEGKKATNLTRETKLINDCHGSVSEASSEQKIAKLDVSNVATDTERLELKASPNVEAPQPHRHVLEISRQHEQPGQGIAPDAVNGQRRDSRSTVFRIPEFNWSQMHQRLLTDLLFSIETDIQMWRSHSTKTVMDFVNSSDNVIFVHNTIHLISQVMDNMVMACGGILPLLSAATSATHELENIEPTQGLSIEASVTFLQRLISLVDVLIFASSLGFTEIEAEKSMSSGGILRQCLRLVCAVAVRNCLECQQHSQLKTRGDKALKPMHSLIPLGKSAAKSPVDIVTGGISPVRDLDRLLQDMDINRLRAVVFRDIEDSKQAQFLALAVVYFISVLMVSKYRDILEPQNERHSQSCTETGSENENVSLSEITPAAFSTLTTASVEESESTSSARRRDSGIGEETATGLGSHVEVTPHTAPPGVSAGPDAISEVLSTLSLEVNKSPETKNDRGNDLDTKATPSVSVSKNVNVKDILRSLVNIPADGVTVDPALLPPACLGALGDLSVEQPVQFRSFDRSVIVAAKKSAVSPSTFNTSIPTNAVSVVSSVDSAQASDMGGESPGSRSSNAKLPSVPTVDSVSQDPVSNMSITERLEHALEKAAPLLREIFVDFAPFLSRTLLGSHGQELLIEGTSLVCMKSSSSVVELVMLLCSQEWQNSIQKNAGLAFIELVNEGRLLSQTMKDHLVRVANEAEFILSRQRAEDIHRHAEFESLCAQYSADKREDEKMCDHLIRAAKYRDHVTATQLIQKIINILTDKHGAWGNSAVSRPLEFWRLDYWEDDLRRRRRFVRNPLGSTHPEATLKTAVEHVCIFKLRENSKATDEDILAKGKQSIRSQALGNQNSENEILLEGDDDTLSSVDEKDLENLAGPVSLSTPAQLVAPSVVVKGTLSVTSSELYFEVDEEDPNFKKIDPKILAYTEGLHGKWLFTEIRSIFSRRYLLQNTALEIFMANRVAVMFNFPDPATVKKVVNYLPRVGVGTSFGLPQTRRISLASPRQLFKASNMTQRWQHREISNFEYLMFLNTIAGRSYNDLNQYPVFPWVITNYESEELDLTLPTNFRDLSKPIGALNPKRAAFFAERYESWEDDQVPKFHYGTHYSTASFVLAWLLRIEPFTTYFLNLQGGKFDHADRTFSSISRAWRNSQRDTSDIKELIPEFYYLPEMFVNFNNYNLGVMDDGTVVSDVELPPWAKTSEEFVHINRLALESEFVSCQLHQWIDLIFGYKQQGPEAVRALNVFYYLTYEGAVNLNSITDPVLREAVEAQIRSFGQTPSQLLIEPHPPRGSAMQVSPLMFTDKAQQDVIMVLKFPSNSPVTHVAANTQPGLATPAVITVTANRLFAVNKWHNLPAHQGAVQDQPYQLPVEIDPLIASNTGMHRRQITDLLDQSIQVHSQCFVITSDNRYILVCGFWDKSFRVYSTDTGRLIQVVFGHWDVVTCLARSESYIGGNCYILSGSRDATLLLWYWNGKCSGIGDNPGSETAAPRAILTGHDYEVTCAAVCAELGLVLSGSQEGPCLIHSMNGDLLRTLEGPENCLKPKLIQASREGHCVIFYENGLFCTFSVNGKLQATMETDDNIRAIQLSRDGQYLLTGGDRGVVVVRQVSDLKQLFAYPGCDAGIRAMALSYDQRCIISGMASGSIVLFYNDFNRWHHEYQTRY

As to MDC1 (UniProt Q14676), the log2 fold change was 0.056 in [1]; -0.284 in [2]; -0.184 in experiment [3]; 0.025 in experiment [4]; 0 in experiment [5]; 0.057 in [6]. For the same target, the log2 fold change in experiment [7] was 0.177; in [8] it was -0.094; in experiment [9], -0.139; in experiment [10], 0.072; in experiment [11], -0.012; in [12], -0.013. The log2 fold change in [13] was -0.013; in experiment [14], 0.062; in experiment [15], 0.122; in experiment [16], -0.321; in experiment [17], 0.176; in experiment [18] it was 0.133. The log2 fold change is 0.001 in [19] and 0.11 in experiment [20].

INPP5B (UniProt P32019): the log2 fold change is -0.027 in [1]; 0.056 in experiment [2]; 0.071 in experiment [3]; -0.052 in experiment [4]; 0.055 in [5]; -0.018 in experiment [6]. The log2 fold change in [7] was 0.026; in experiment [8], -0.04; in experiment [9], -0.064; in experiment [10] it was -0.039; in experiment [11] it was -0.1; in experiment [12], -0.048. Also, the log2 fold change in [13] was -0.013; in experiment [14], 0.062; in experiment [15], -0.053; in experiment [16], -0.308 (active); in [17], 0.122; in [18], 0.101. In addition, the log2 fold change in experiment [19] is 0.042; in [20] it was -0.077.

As for LRBA (UniProt P50851), the log2 fold change in experiment [1] is 0.007; in experiment [2], 0.024; in experiment [3], 0.068; in experiment [4], 0.002; in [5], 0.031; in experiment [6], 0.051. In addition, the log2 fold change in experiment [7] is 0.011; in experiment [8], -0.002; in experiment [9] it was 0.012; in [10], 0.015; in experiment [11], 0.015; in experiment [12], -0.02. Besides, the log2 fold change in experiment [13] was -0.006; in experiment [14], -0.023; in experiment [15], -0.059; in experiment [16], -0.091; in [17] it was 0.005; in experiment [18], 0.008. Besides, the log2 fold change in experiment [19] was -0.005; in experiment [20], -0.004.

As for LDAH isoform 2 (UniProt Q9H6V9), the log2 fold change in [1] was 0.116; in experiment [2] it was 0.052; in experiment [3], -0.101; in [4], -0.041; in experiment [5] it was 0.047; in experiment [6] it was 0. For the same target, the log2 fold change is 0.018 in [7]; 0 in experiment [8]; 0.06 in [9]; -0.006 in experiment [10]; 0.039 in experiment [11]; 0.066 in experiment [12]. Further, the log2 fold change was -0.039 in experiment [13]; 0.077 in experiment [14]; 0.464 (active) in experiment [15]; -0.286 (active) in [16]; 0.019 in experiment [17]; 0 in [18]. Further, the values for the log2 fold change in [19] and in experiment [20] were -0.053 and 0.073, respectively.

In the case of LNPEP (UniProt Q9UIQ6), the log2 fold change was -0.005 in experiment [1]; -0.002 in experiment [2]; 0.046 in [3]; 0.016 in experiment [4]; 0.019 in [5]; 0.034 in [6]. In addition, the log2 fold change is 0.067 in [7]; -0.008 in experiment [8]; -0.01 in [9]; 0.042 in experiment [10]; 0.015 in experiment [11]; 0.021 in [12]. Also, the log2 fold change in experiment [13] is -0.021; in [14], 0.005; in [15] it was -0.02; in experiment [16] it was 0.014; in [17], 0; in experiment [18], -0.018. In addition, the results for the log2 fold change in experiment [19] and in experiment [20] were 0.001 and 0.016, respectively.
